Sampled rows, rich in hits. Any-hit rate of the full collection: about 4%.
MITF TRPM1 inh – MITF TRPM1 promoter inhibition in SK-MEL-5 cells; AID 488899; SK-MEL-5 TRPM1 promoter luciferase, 24 h; actives 0.83% (n = 330,000); inhibition, % at 12.5 µM;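 active means mean inhibition across replicates of 60% or more, whatever share of single replicates reaches that level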
Peg3 promoter – Peg3 promoter activity inhibition | HeLa PEG-Prom luciferase reporter, luminescence, overnight | inhibition, % at 20 µM | actives 1.7% (n = 360,000) | AID 588405;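 active means inhibition of at least 50% at 20 µM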
HIF-2a inh – HIF-2a inhibition | 786-0 RCC cells HIF-2a reporter, luciferase luminescence, overnight | inhibition, % at 18.8 µM | actives 0.72% (n = 360,000) | AID 624352;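 active means inhibition of the luminescence signal of 40% or more relative to plate controls, in a single-dose primary screen at 18.75 µM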
TROY signal inh – inhibitors of TROY-dependent NF-kB signaling. Q293 LMP1-TROYcd NF-kB luciferase reporter, 4 h. inhibition, % at 10 µM. actives 0.98% (n = 360,000);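 active means compounds whose plate-normalised and pattern-corrected inhibition of the luciferase reporter signal at the single screening dose is 50% or more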
EBV LMP1 NFkB – reduces LMP1-driven NF-kappaB luciferase signal. LMP1-induced NF-kappaB luciferase reporter cells, luminescence. actives 0.69% (n = 350,000). inhibition, % at 12.5 µM; in the data active means inhibition above about 41%;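 further: 0% = neutral control wells and 100% = reference inhibitor control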
TWEAK Fn14 block – blocks TWEAK-Fn14 interaction in a reporter cell assay | inhibition, % at 10 µM | TWEAK-stimulated Fn14 reporter cells, luciferase luminescence, 8 h | actives 2% (n = 360,000); in the data active means inhibition above about 50%
* = called active by the depositor; ? = inconclusive; / = no result given.

SMILES	MITF TRPM1 inh	Peg3 promoter	HIF-2a inh	TROY signal inh	EBV LMP1 NFkB	TWEAK Fn14 block
O=C(CCN1C(=O)c2ccccc2S1(=O)=O)Nc1cc(Cl)ccc1Cl	-0.4	-28.4	-27.5	-16.0	6.7	-13.1
CC(C)=CCc1c(O)ccc2c1OC(c1ccc(O)c(O)c1)CC2=O (stereo not given)	70.6*	35.0	12.5	42.1	-7.9	74.5*
c1nc(CCO[C@H]2CCCCO2)cc2cc3c(cc12)OCO3	6.6	24.0	19.1	60.4*	38.6	92.1*
CCOC(=O)c1c(C)[nH]c(C(=O)OCCOc2ccccc2C)c1C	-70.8	-204.2	-227.5	54.9*	24.5	26.9
COC(=O)c1ccc(COc2cccc3c2CCN(Cc2cccc(C)c2)C3=O)o1	12.8	4.8	20.2	38.4	11.9	55.4*
COc1ccccc1Cc1c(C2CCCCC2)nc2ccc(Cl)cn12	/	8.0	-11.8	-0.7	/	18.5
Cc1ccc(NC(=S)NCCSc2ccc(Cl)cc2)cc1	-0.5	13.4	-8.1	9.8	-8.6	-10.6
CCN(CC)c1ccc(NC(=O)CCCCCN2C(=O)c3ccccc3C2=O)cc1	12.8	10.2	12.1	-16.7	30.7	-7.3
COc1cc(C(=O)N2CCN(S(=O)(=O)c3ccc(C)cc3C)CC2)ccc1OCC(=O)N1CCOCC1	1.0	19.4	12.3	4.6	1.0	-30.3
Cc1cccc(/C=N/NC(=O)c2ccccc2OCc2cccc(Br)c2)n1	15.1	33.6	7.0	19.6	30.2	76.5*
O=C(CCc1nc(-c2ccccc2)no1)NCC1CCCO1 (stereo not given)	-8.5	-23.5	-19.2	27.3	74.2*	19.2
Cc1ccc(-c2cc(=O)c3cc(C)ccc3[nH]2)cc1	8.2	-3.6	-94.9	15.9	23.7	66.6*
Cc1cc(SCC(=O)N/N=C/c2ccc(O)c(O)c2O)c(C)cc1Br	65.5*	41.4	22.7	23.2	6.9	-10.6
CCOc1ccc(N2C(=O)CC(Sc3nnnn3-c3ccccc3)C2=O)cc1 (stereo not given)	7.9	95.9*	-1.0	-5.0	8.3	-5.1
CCc1ccc(NC(=O)c2ccc(F)c(S(=O)(=O)NCC3COc4ccccc4O3)c2)cc1 (stereo not given)	7.0	3.7	-72.3	43.5	13.1	61.5*
N=c1c2c(-c3ccccc3)c(-c3ccccc3)n(Cc3ccco3)c2ncn1Cc1ccccc1	5.9	9.2	22.4	3.4	12.7	-16.4
Clc1ccc2c(N/N=C/c3cccnc3)ccnc2c1	19.5	17.8	-81.6	-80.3	0.8	-35.9
Cc1cccc(S(=O)(=O)Nc2ccc3c(c2)OCCO3)c1	-3.9	5.4	0.9	-3.5	-2.3	18.0
COc1ccc(-c2cc3ccccc3cn2)cc1	-20.7	-207.2	-148.9	-11.7	-34.3	42.7
Cc1ccc(N2CC(C(=O)Nc3ccccc3OC(F)F)CC2=O)cc1 (stereo not given)	-6.1	-2.2	-4.0	-10.9	-1.4	-15.1
Cc1c(CCOC(=O)CC23CC4CC(CC(C)(C4)C2)C3)sc[n+]1CC(=O)c1ccccc1	84.4*	84.5*	-12.2	20.7	5.6	15.9
c1csc(-c2nnc(-c3ccc(N4CCOCC4)cc3)o2)c1	-17.0	-68.2	-79.0	-3.4	20.7	58.7*
C[C@H](Nc1ccc(C(F)(F)F)cc1[N+](=O)[O-])C(=O)O	3.4	12.9	16.9	-13.3	-13.4	-6.9
CCOc1ccc2nc(SCC(=O)N3c4ccccc4Sc4ccccc43)c(C#N)cc2c1	9.7	6.2	16.2	11.2	8.9	-10.5
CCCCNc1c(-c2ccc(SC(C)CC)c(OC)c2)nc2ccc(C)cn12 (stereo not given)	-13.2	93.2*	-155.4	-8.4	-15.0	21.1
SMILES	MITF TRPM1 inh	Peg3 promoter	HIF-2a inh	TROY signal inh	EBV LMP1 NFkB	TWEAK Fn14 block
Cc1ccc2nc(-c3ccc(O)c(O)c3)cn2c1	45.6	-112.4	-111.8	-8.7	2.9	68.5*
Fc1cccc(Cl)c1Cn1nnc(-c2ccc3c(c2)OCO3)n1	-72.6	-240.3	-218.4	-49.2	-54.6	53.8*
Cc1ccnc(N/C=C(/NC(=O)c2ccccc2)C(=O)NN)n1	-2.0	3.2	6.6	8.4	4.9	-5.4
O=C1C=C(Nc2ccc(Cl)cc2)C(=O)N1c1ccc(Cl)cc1	0.6	-15.6	-2.9	-7.6	-17.7	-34.5
O=C(CCn1c(=O)oc2ccccc21)Nc1cccc(Br)c1	-6.9	9.9	2.4	-5.2	-14.2	-6.0
CCCCCCCCCCn1c2c(c(=N)c3c1CCC3)CCC2	80.7*	97.6*	63.8*	57.1*	?	71.9*
Brc1ccc(-c2ccccc2)cc1	3.7	2.5	-1.8	-1.7	1.3	-5.9
COc1ccc(S(=O)(=O)NC2CCCC2)cc1C(N)=O	4.2	-11.4	11.6	-19.6	1.5	18.6
Cc1cc(C(=O)Nc2ccccc2C(=O)N2CCCCC2)ccc1[N+](=O)[O-]	3.4	16.8	15.0	10.7	4.5	-12.2
O=S(=O)(Nc1ccc(Br)cc1)c1cccc2nonc12	-1.8	18.7	18.9	-24.1	-3.5	23.6
Cn1cnnc1SCC(=O)n1c2ccccc2c2ccccc21	-3.0	-13.6	-1.2	7.2	45.8*	0.5
CCC1CCCCN1CCCNC(=O)c1ccc(/C=C2/Sc3ccccc3NC2=O)cc1 (stereo not given)	28.4	99.4*	-33.3	-42.4	13.0	-8.9
COc1cccc(NC(=O)c2cc3ccccc3cc2OC)c1	-59.0	-301.6	-292.2	-27.7	-41.1	-11.9
CCN1C(=O)/C(=C/c2nc3ccccc3c(=O)n2-c2ccc(C)cc2)c2ccccc21	19.2	3.8	32.8	12.8	14.1	67.5*
COc1ccc(NC(=O)CN2C(=O)NC3(CCCC3)C2=O)c(OC)c1	-4.4	-6.5	-4.4	7.4	-9.9	81.2*
O=C(NC1CC1)c1ccc2sc([C@H]3C[C@H](O)[C@@H](CO)O3)nc2c1	/	0.8	1.1	-6.0	/	-5.9
CN(C)S(=O)(=O)N1CCC(Oc2ccc(C(=O)NC3CCOC(C)(C)C3)cc2)CC1 (stereo not given)	6.1	-1.1	12.6	3.6	3.7	-8.4
Cc1ccc(N(CC(=O)NC(C)C)C(=O)CCC(=O)Nc2nccs2)cc1C	-8.9	4.6	16.2	2.9	-3.8	-24.8
CCc1ccc(OCC(=O)N2CC(C(N)=O)Oc3ccccc32)cc1 (stereo not given)	-6.3	-19.2	-1.6	-5.6	-2.0	-9.1
CN(C)c1ccc(C=NNC(=O)c2cccc3ccccc23)c(Cl)c1	5.6	1.8	-20.9	-6.5	73.6*	-19.3
CC(C)CCn1cnc2c(sc3nc4c(cc32)CSC(C)(C)C4)c1=O	-85.9	-272.0	-90.1	66.9*	-9.1	68.2*
COc1cc(C(CCN2CCCC(C)C2)c2c(OC)cc(OC)c3c(-c4ccccc4)cc(=O)oc23)cc(OC)c1OC (stereo not given)	89.8*	86.8*	13.4	-3.8	-3.8	-27.1

Screening data: PubChem, several laboratories
